Measured potencies and affinities stand elsewhere. Calls of active or inactive are those of the source.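 Rule for the calls: active = dose curve whose fit quality R squared exceeds 0.5; inactive = the rest.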

The target of this assay is Muscarinic acetylcholine receptor M4 (Rattus norvegicus) (UniProt P08485). Nature of the assay: potentiation of ACh calcium response at rM4 – cell-based, CHO-K1 rat M4/Gqi5, Fluo-4 calcium, ACh EC20, selectivity assay for M1 muscarinic PAM project, dose response (AID 2438). Particulars: series mostly up to 30 µM.
Sequence of Muscarinic acetylcholine receptor M4 (Rattus norvegicus) (P08485 whole entry, looked up): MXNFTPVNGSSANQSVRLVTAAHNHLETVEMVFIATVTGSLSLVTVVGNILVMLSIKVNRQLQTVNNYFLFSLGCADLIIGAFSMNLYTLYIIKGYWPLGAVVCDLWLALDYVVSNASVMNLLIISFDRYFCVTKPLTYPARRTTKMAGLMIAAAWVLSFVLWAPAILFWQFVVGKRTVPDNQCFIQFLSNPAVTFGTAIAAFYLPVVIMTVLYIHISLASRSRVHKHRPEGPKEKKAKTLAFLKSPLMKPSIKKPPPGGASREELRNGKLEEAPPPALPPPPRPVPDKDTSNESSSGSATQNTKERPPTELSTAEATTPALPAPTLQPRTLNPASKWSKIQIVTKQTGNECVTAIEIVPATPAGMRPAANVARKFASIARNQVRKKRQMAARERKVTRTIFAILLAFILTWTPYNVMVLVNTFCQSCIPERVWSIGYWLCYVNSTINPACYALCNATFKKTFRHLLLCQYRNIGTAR
Take `Cn1cc(-c2cc(F)c(CN3C(=O)C(=O)c4ccccc43)c(F)c2)cn1`: the outcome was inactive.
With `O=C1C(=O)N(Cc2ccc(Oc3ccccc3)cc2)c2ccc(OC(F)(F)F)cc21`, the result was inactive.
In the case of `Cc1cc(NC(=O)CS(=O)(=O)c2cn(Cc3cc(Br)ccc3F)c3ccccc23)no1`, the result was inactive.
The result for `Cn1cc(-c2ccc(CN3C(=O)C(=O)c4ccccc43)c(F)c2)cn1` reads “inactive”.

Source of the values: PubChem BioAssay AID2438 (Vanderbilt High Throughput Screening Facility, 2010).
